# The list is not random: actives were taken first. Their share in the collection is about 4.1%.
# TIM10 inh = inhibits growth of TIM10 yeast strain; S. cerevisiae TIM10 strain growth, BacTiter-Glo luminescence, 24 h; inhibition, % at 10 µM; actives 1.4% (n = 330,000); AID 463195;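 active = inhibition of 40% or more at the single tested concentration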;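 note: wild-type TIM10 isogenic control strain grown at permissive 25 °C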
# tim10-1 inh = inhibits growth of tim10-1 mutant yeast. S. cerevisiae tim10-1 ts strain growth, BacTiter-Glo, 24 h. inhibition, % at 20 µM. actives 2.2% (n = 330,000);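 active = inhibition of at least 40%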;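 note: mutant grown at 25 °C; 0% = DMSO wells with yeast and 100% = wells holding no yeast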
# tim23-1 inh = growth inhibitors of tim23-1 mutant yeast; S. cerevisiae tim23-1 growth, BacTiter-Glo luminescence, 24 h; inhibition, % at 20 µM; actives 1.3% (n = 330,000);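 active = growth inhibition of the mutant yeast at or above 50%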;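 note: temperature-sensitive mutant grown at 25 °C; plate controls were DMSO-treated mutant yeast for no effect and medium wells lacking yeast for full effect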
# NALP1 yeast inh = NALP1 inhibition; S. cerevisiae NALP1/ASC/caspase-1 growth, X-gal OD620, 72 h; inhibition, % at 10 µM; actives 0.61% (n = 280,000); in the data active = inhibition mostly above about 24%, no sharp cut-off; inactive = mostly below about 32%
# NALP3 yeast inh = NALP3 inhibition in yeast. Yeast reconstituted NLRP3/ASC/caspase-1, beta-gal luminescence, 24 h. actives 0.39% (n = 330,000). inhibition, % at 10 µM;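 active = inhibition of 50% or more; inactive = inhibition below 50%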;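 note: plate controls were induced DMSO wells for no effect and uninduced yeast grown without galactose for full effect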
# tim10-1 confirm = confirmation of tim10-1 mutant yeast growth inhibitors; shares compounds with tim10-1 inh; S. cerevisiae tim10-1 ts strain growth, BacTiter-Glo, 24 h; inhibition, % at 20 µM; actives 56% (n = 7,400);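 active = inhibition of yeast growth at or above a set limit in either of two repeat tests at 20 µM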;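 note: tim10-1 mutant grown at permissive 25 °C to find synthetic lethal compounds; 0% = DMSO yeast wells and 100% = medium wells without yeast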
# An asterisk follows results filed as active; nt = not tested or not shown.
SMILES,TIM10 inh,tim10-1 inh,tim23-1 inh,NALP1 yeast inh,NALP3 yeast inh,tim10-1 confirm
COc1ccccc1OCCCC(=O)Nc1ccc([N+](=O)[O-])cc1Br,-10.2,-25.0,13.0,6.9,43.4,nt
CC(=O)OC1c2ccccc2C(=O)N1Cc1ccccc1Cl (stereo unspecified),-5.8,2.7,13.4,27.9,-1.5,nt
C[C@@]12C(=O)Nc3cc(Cl)ccc3C(=O)N1[C@H]1c3ccccc3OC[C@@H]1[C@@H]2c1ccccc1,6.8,22.6,34.4,nt,16.3,nt
Cc1cccc(NC(=S)N(CCN2CCOCC2)Cc2ccccc2F)c1,-5.9,42.4*,15.9,-9.1,-3.3,4.7
CCOC(=O)Cc1csc(N/N=C/c2ccccc2)n1,25.5,41.3*,35.9,21.7,3.3,20.2
O=C(c1ccc(-c2ccccc2Cl)o1)N1CCN(c2ccccc2O)CC1,16.3,44.4*,48.1,nt,12.2,27.9
Cc1cccc(C)c1NC(=O)c1cc(-c2ccccn2)nc2ccccc12,17.5,40.8*,33.4,-6.6,15.6,26.8
CCc1cccc(C)c1NC(=O)c1cc(-c2ccncc2)nc2ccccc12,15.8,41.9*,26.7,nt,25.8,22.6
O=S(=O)(c1ccc(NC(=S)N/N=C/c2c3ccccc3cc3ccccc23)cc1)N1CCOCC1,34.3,50.2*,17.2,10.3,-0.5,29.5*
CCN1C(=O)C(CC(=O)Nc2ccc(OC)cc2)N(CCc2ccc(OC)cc2)C1=S (stereo unspecified),4.6,47.2*,48.1,14.0,7.4,31.8*
O=C(CNC(=O)c1ccccc1F)OCc1nc2ccccc2s1,-33.8,0.5,-4.8,13.5,-3.9,nt
c1cn2c(Nc3ccc4c(c3)OCCO4)c(-c3ccc(N4CCOCC4)cc3)nc2cn1,14.8,5.8,9.0,nt,0.2,nt
Cc1cccc(/C=N/NC(=O)c2ccc(NC(=O)c3ccc(Cl)cc3)cc2)n1,6.7,96.4*,18.7,0.0,19.0,-7.8
CC(C)CCNC(=O)NC(=O)COC(=O)/C=C/c1cccc([N+](=O)[O-])c1,24.8,42.5*,18.1,4.4,15.6,18.5
CN(C)C(=O)c1cccn1-c1ncc(C(F)(F)F)cc1Cl,-9.3,6.1,10.7,-21.8,6.2,nt
Cc1nn(-c2ccccc2)c(/N=C/c2ccc(O)cc2)c1-c1ccccc1,20.5,23.7,8.4,-1.2,10.4,nt
CN(Cc1ccccc1)C(=O)c1ccc(NC(=O)c2ccccc2)cc1,27.9,16.9,28.6,0.4,21.4,nt
C=C1CCC[C@]2(C)C[C@H]3OC(=O)C(CN(C)CC(OC)OC)[C@H]3CC12 (stereo partly specified),15.3,42.3*,25.5,-25.9,-15.0,41.1*
CC(C)C[C@@H](CN=[N+]=[N-])N1CCN(Cc2ccccc2)CCC1=O,13.5,19.0,25.7,14.5,17.7,nt
COc1ccccc1NC(=O)Cn1c(=O)sc2ccccc21,6.6,4.2,5.5,1.0,16.9,nt
COc1ccccc1C/C(N)=N/OC(=O)COc1ccccc1C,38.8,40.8*,34.0,10.0,5.3,40.4*
O=C(Cc1cccc(C(F)(F)F)c1)OCC(=O)N1CCN(S(=O)(=O)c2ccc(Cl)cc2)CC1,7.5,47.4*,18.4,nt,8.4,14.9
O=C(Nc1cccc2ccccc12)N1N=CCC1c1ccccc1 (stereo unspecified),23.4,43.7*,41.8,nt,8.5,29.1
Cc1ccccc1OCC(=O)NNC(=S)NC(=O)c1ccccc1[N+](=O)[O-],15.3,42.0*,33.9,3.0,27.8,25.1
C=C1CCC[C@]2(C)C[C@H]3OC(=O)C(CNC(C)CC)[C@H]3CC12 (stereo partly specified),30.3,42.9*,31.3,17.7,1.2,37.3*
SMILES,TIM10 inh,tim10-1 inh,tim23-1 inh,NALP1 yeast inh,NALP3 yeast inh,tim10-1 confirm
O=C1CC(/C=C/c2ccccc2)=Nc2ccccc2N1,20.3,16.8,12.8,3.1,36.2,nt
COCc1cc(SC2CCCCC2)nc(C)n1,0.3,3.8,15.5,9.3,10.5,nt
C/C(=N/Nc1ccc([N+](=O)[O-])cc1)c1ccc(C)cc1C,13.7,42.0*,10.1,45.7,15.3,27.4
Oc1cc(-c2ccccc2)c2ccccc2c1,6.8,54.0*,47.2,46.8,-37.8,51.0*
Clc1cccc(-c2cc3nc4c(c(N5CCNCC5)n3n2)CCCC4)c1,nt,nt,nt,10.8,nt,nt
COc1ccc(/C=C/C(=O)CC(O)(c2ccccc2)C(F)(F)F)cc1 (stereo unspecified),30.4,46.5*,40.0,-3.9,14.8,35.6*
O=C(NCC1CCCN1S(=O)(=O)c1ccccc1)C(=O)NC1CC1 (stereo unspecified),-8.0,-9.4,-14.4,nt,9.0,nt
CSc1ccc(CCNC(=O)c2cccc3c2C(=O)N(C2CCCCC2)C3)cc1,22.8,41.9*,36.4,2.8,15.1,17.6
CCCCN(C(=O)c1ccc(-c2ccc(Cl)cc2)o1)c1c(N)n(CCC)c(=O)[nH]c1=O,8.9,21.1,24.8,nt,-1.5,nt
Cc1sc2nc(SCC(=O)N3CCOCC3)[nH]c(=O)c2c1-c1ccccc1,-1.8,-17.6,-5.8,-2.5,30.2,nt
CN(c1ccc(F)cc1)S(=O)(=O)c1ccc(Cl)c(C(=O)OCC(=O)NCc2ccco2)c1,-14.0,-17.3,0.0,-0.6,6.3,nt
Cc1cc2ncn(C(=O)c3c(-c4ccccc4)noc3C)c2cc1C,33.8,40.8*,40.6,1.8,9.2,24.0
O=C(CO/N=C/c1cccc([N+](=O)[O-])c1)Nc1ccc2ccccc2c1,9.1,44.9*,16.0,38.8,23.1,23.9
O=[N+]([O-])c1nn(-c2ccc(Cl)cc2)n(O)c1=NCc1cccnc1,29.5,42.2*,35.1,-19.0,-9.2,30.4*
COc1ccc(Cl)cc1C(=O)Nc1ccc2c(c1)OCO2,18.5,45.8*,38.0,6.1,23.6,35.3*
COc1cccc(/C=N/n2c(C3CCCCC3)n[nH]c2=S)c1O,36.2,48.4*,47.0,1.0,22.5,32.9*
O=C(NCCCN1CCCC1=O)c1ccccc1OCc1ccc(Cl)cc1Cl,1.9,-0.5,16.6,nt,10.2,nt
COc1ccccc1/C=C/C(=O)OCC(=O)N1c2ccccc2CC1C (stereo unspecified),7.8,9.3,32.1,nt,12.8,nt
Cc1ccc(S(=O)(=O)c2nc(S(C)(=O)=O)sc2N2CCCCC2C)cc1 (stereo unspecified),37.4,41.6*,43.0,-20.9,-96.1,42.7*
CCOc1ccc(Nc2ncnc3c2cnn3Cc2ccccc2)cc1,24.9,41.0*,38.5,18.3,8.9,36.9*
c1ccc(-c2nc(-c3cccs3)[nH]c2-c2ccccc2)cc1,34.9,27.2,10.3,8.3,-35.7,nt
NS(=O)(=O)c1ccc(NC(=O)NC2CC(=O)N(c3ccc4c(c3)OCCO4)C2)cc1 (stereo unspecified),-5.6,-9.2,-0.6,nt,2.4,nt

# Assay outcomes deposited in PubChem by Sanford-Burnham Center for Chemical Genomics.
